Assay [1] in a line: qHTS assay to identify small molecule agonists of the constitutive androstane receptor (CAR) signaling pathway - cell viability counter screen (AID 1224836). Further: nearly all actives have a fitted effect of over 45% in size. Further: potency means the concentration at half of the fitted maximal effect. The method, boiled down: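 Cells were seeded and incubated 4 hrs. Compounds were added across 15 concentrations together with PK11195 at 0.75 uM final. Plates were incubated 23 hrs at 37 C. CellTiter-Fluor was added and fluorescence measured.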
Background: qHTS replaces the single test concentration by a dilution series.

Assay [2] can be described thus: qHTS assay to identify small molecule antagonists of the constitutive androstane receptor (CAR) signaling pathway - cell viability counter screen (AID 1224837). Further: nearly all actives have a fitted effect of over 45% in size. Further: potency means the concentration at half of the fitted maximal effect. The method, boiled down: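 Read-out: CellTiter-Fluor fluorescence after 23 hr at 37 C/5% CO2. Cells: HepG2 double-stable for hCAR and CYP2B6-2.2kb. Compounds tested at 15 concentrations in the presence of CITCO, final concentration 50 nM.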

Assay [3] addresses Nuclear receptor subfamily 1 group I member 3 (Homo sapiens) (UniProt Q14994). The assay can be described thus: qHTS assay to identify small molecule antagonists of the constitutive androstane receptor (CAR) signaling pathway (AID 1224838).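 Further: HepG2 cells stably expressing hCAR with CYP2B6 luciferase reporter stimulated by CITCO; nearly all actives have a fitted effect of over 40% in size.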 Further: potency means the concentration at half of the fitted maximal effect. The method, boiled down:
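Read-out: ONE-Glo luciferase luminescence after 30 min at room temperature. HepG2-CYP2B6-hCAR double-stable cells, compounds in 15-point titration plus 50 nM CITCO final, 24 h at 37 C/5% CO2.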

The target is the same in assay [4]. The assay can be described thus: qHTS assay to identify small molecule agonists of the constitutive androstane receptor (CAR) signaling pathway (AID 1224839). Further: nearly all actives have a fitted effect of over 15% in size. Further: potency means the concentration at half of the fitted maximal effect.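 On activation: HepG2 cells stably carrying human CAR and a CYP2B6 luciferase reporter.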 The essentials:
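Cells were plated and incubated 4 hrs, then dosed with compounds at 15 concentrations. PK11195 was added to 0.75 uM final. After 24 hrs at 37 C, luciferase luminescence was measured.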

Assay [5] in a line: qHTS assay to identify small molecule antagonists of the estrogen related receptor signaling pathway with the pleiotropic PPARgamma coactivator (PGC) from Tox21 10K library - cell viability counter screen (AID 1224840; active means well fitted cell-killing curve with a large enough effect in the repeat runs, not every such curve was filed as active; further: nearly all actives have a fitted effect of over 40% in size; further: potency means the concentration at half of the fitted maximal effect). The essentials:
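Fluorescence read-out of CellTiter-Fluor viability reagent, added after cells had been exposed to compound in DMSO for 17.5 h at 37 C; 30 min development at 37 C/5% CO2. Cells: PGC/ERR line, 2,000/well.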

Assay [6] in a line: qHTS assay to identify small molecule agonists of the estrogen related receptor signaling pathway with the pleiotropic PPARgamma coactivator (PGC) from Tox21 10K library (AID 1224842). Further: nearly all actives have a fitted effect of over 15% in size. The method, boiled down:
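PGC/ERR reporter cell line, 2,000 cells per well, incubated 6 h at 37 C before 23 nL compound in DMSO was added. After 18 h at 37 C, One-Glo luminescence read following 30 min at room temperature.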

The target in assay [7] is Thyrotropin receptor (Homo sapiens) (UniProt P16473). As to the kind of experiment: qHTS assay to identify small molecule agonists of the thyroid stimulating hormone receptor (TSHR) signaling pathway (AID 1224843; calls by dose curve; further: nearly all actives have a fitted effect of over 45% in size). The method, boiled down: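 Agonist-mode screen: TSHR HEK293 cells received test chemicals for half an hour at room temperature, then HTRF cAMP detection reagents for one hour prior to fluorescence measurement. Each chemical ran as a 15-concentration series, triplicated.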

Assay [8] can be described thus: qHTS assay to identify small molecule agonists of the hypoxia (HIF-1) signaling pathway - cell viability counter screen (AID 1224844; calls by dose curve; further: nearly all actives have a fitted effect of over 50% in size; further: potency means the concentration at half of the fitted maximal effect). The essentials:
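CellTiter-Glo luminescence read-out, 30 min RT, taken in the same wells as the beta-lactamase HRE reporter assay; HRE-bla ME-180 cells, 0.5% dialyzed FBS, 17 hr compound treatment at 37C, 5% CO2.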

The nature of assay [9]: qHTS assay to identify small molecule agonists of the hypoxia (HIF-1) signaling pathway (AID 1224846; active means well fitted activation curve with a large enough effect in the signal ratio in the repeat runs, not every such curve was filed as active; the % refers to the signal ratio). The method, boiled down: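 Beta-lactamase FRET read-out (CCF4-AM substrate) from ME-180 cells carrying an HRE-driven bla reporter, after 17 hrs compound exposure at 37C/5% CO2. Cells were seeded at 2,000 per well in 0.5% dialyzed FBS medium and preincubated 5 hrs.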
Assay [10] in a line: qHTS assay to identify small molecule agonists of H2AX - cell viability counter screen (AID 1224847; calls by dose curve; further: nearly all actives have a fitted effect of over 30% in size; further: potency means the concentration at half of the fitted maximal effect; on activity change, negative = cytotoxicity: top concentration of the series differs between compounds). The essentials:
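Cytotoxicity counter screen in wild-type CHO-K1 cells: a 3 hr compound treatment at 37C across 15 concentrations, followed by CellTiter-Glo luminescence to gauge viable cells.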

A short description of assay [11]: qHTS assay to identify small molecule antagonists of the estrogen related receptor (ERR) signaling pathway from Tox21 library (AID 1224848). Further: nearly all actives have a fitted effect of over 50% in size. Further: potency means the concentration at half of the fitted maximal effect. The essentials:
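Quantitative high-throughput format: ERR reporter cells (2,000/well) pre-incubated 6 h, treated 18 h at 37 C with compounds in DMSO alongside positive and negative controls, then read by ONE-Glo luminescence.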

The nature of assay [12]: qHTS assay to identify small molecule agonists of the estrogen related receptor (ERR) signaling pathway from Tox21 library (AID 1224849; calls by dose curve; further: nearly all actives have a fitted effect of over 15% in size). Particulars: ERR reporter cell line, ONE-Glo luciferase, 18 h; at 92.4 µM (top of the series) unless noted. The method, boiled down:
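Luminescence readout (ONE-Glo, 30 min RT) after 18 h compound exposure at 37 C of NTP-supplied ERR reporter cells; cells were plated 6 h before compound addition by pin tool.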

The nature of assay [13]: qHTS RealTime-Glo MT Cell Viability Assay in HEK293 cells - 32 hour (AID 1224868). Further: nearly all actives have a fitted effect of over 50% in size. Further: potency means the concentration at half of the fitted maximal effect. The method, boiled down:
(§1)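 Cells + reagent dispensed (600 cells/well, HEK293) → 5 h at 37 C/5% CO2 → 23 nL compound in DMSO pinned → 40 h at 37 C → luminescence read at 0, 8, 16, 24, 32, 40 h.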

Assay [14] is described as follows: A CellTox Green Cytotoxicity Assay to monitor cytotoxicity in HEK293 cells - 0 hour (AID 1224869). Further: nearly all actives have a fitted effect of over 50% in size. The method, boiled down: (§2)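 Read-out: fluorescence of a cell-impermeant cyanine dye staining DNA of dead cells, proportional to cytotoxicity. HEK293, 600 cells/well with reagent, compound (23 nL DMSO) added after 5 h; reads at 0, 8, 16, 24, 32, 40 h.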
Assay [15] in a line: A CellTox Green Cytotoxicity Assay to monitor cytotoxicity in HEK293 cells - 40 hour (AID 1224871). Further: nearly all actives have a fitted effect of over 45% in size. Further: potency means the concentration at half of the fitted maximal effect. The method, boiled down:
as §2

Assay [16] in a line: qHTS RealTime-Glo MT Cell Viability Assay in HEK293 cells - 16 hour (AID 1224872). Further: nearly all actives have a fitted effect of over 50% in size. Further: potency means the concentration at half of the fitted maximal effect. On activity change, negative = cytotoxicity: top concentration of the series differs between compounds. The method, boiled down: as §1
Assay [17] in a line: qHTS assay to identify small molecule antagonists of the estrogen related receptor signaling pathway with the pleiotropic PPARgamma coactivator (PGC) from Tox21 10K library (AID 1224841; call rule not given here; further: potency means the concentration at half of the fitted maximal effect). The method, boiled down: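 Luminescence read-out (One-Glo luciferase reagent, 30 min at room temperature) from PGC/ERR cells exposed to DMSO-dissolved test compounds for 18 h at 37 C; cells, 2,000 per well, had been preincubated 6 h before compound transfer.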

Assay [18] is described as follows: qHTS RealTime-Glo MT Cell Viability Assay in HepG2 cells - 24 hour (AID 1224867). Further: nearly all actives have a fitted effect of over 50% in size. Further: potency means the concentration at half of the fitted maximal effect. The essentials: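 Real-time, nonlytic viability: 600 HepG2 cells/well mixed with NanoLuc enzyme plus prosubstrate; 5 h settle, compound (DMSO) added by pintool; luminescence monitored over 40 h at 37 C.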
A short description of assay [19]: qHTS RealTime-Glo MT Cell Viability Assay in HepG2 cells - 40 hour (AID 1224870). Further: nearly all actives have a fitted effect of over 50% in size. Further: potency means the concentration at half of the fitted maximal effect. The method, boiled down: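 HepG2 cells (600/well) mixed with RealTime-Glo MT reagent, settled 5 h at 37 C/5% CO2 before compound addition. Nonlytic NanoLuc luminescence from viable-cell prosubstrate reduction read repeatedly during 40 h treatment at 37 C.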
A short description of assay [20]: qHTS assay to identify small molecule agonists of H2AX (AID 1224845; active means well fitted activation curve with a large enough effect in the signal ratio in the repeat runs, not every such curve was filed as active; the % refers to the signal ratio). The method, boiled down:
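Wild-type CHO-K1 cells, plated overnight, exposed 3hr at 37C to 15 concentrations (0.76% DMSO final). Lysed, then HTRF anti-pH2AX (S139) cryptate and anti-H2AX-d2 antibodies, 24 hr room temperature; 665/620 nm emission read.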

Values without a mark were called inactive. Results filed as inconclusive are left out. Calls of active or inactive are those of the source. Unless noted, the call rests on the fitted dose curve; in most records, active means well fitted curve in the direction sought with a large enough effect in the repeat runs; inconclusive means weak or mixed curves; inactive means no such curve, though single readings can be large; an effect the other way counts as inactive or inconclusive.
On the % scale 0 is the no-effect control and ±100 the full control effect.

Nuclear receptor subfamily 1 group I member 3 (Homo sapiens), sequence (Q14994 whole entry, looked up): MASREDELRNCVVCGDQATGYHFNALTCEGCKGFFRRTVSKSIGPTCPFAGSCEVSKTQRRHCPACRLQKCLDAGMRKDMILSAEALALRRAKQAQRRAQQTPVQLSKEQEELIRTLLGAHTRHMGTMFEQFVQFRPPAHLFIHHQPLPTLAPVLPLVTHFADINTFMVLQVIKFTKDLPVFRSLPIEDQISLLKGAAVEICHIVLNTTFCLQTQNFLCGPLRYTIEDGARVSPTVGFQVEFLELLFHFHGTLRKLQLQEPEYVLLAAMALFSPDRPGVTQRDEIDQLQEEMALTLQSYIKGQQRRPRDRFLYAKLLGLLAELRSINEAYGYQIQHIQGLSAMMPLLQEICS
Thyrotropin receptor (Homo sapiens), sequence (P16473 whole entry, looked up): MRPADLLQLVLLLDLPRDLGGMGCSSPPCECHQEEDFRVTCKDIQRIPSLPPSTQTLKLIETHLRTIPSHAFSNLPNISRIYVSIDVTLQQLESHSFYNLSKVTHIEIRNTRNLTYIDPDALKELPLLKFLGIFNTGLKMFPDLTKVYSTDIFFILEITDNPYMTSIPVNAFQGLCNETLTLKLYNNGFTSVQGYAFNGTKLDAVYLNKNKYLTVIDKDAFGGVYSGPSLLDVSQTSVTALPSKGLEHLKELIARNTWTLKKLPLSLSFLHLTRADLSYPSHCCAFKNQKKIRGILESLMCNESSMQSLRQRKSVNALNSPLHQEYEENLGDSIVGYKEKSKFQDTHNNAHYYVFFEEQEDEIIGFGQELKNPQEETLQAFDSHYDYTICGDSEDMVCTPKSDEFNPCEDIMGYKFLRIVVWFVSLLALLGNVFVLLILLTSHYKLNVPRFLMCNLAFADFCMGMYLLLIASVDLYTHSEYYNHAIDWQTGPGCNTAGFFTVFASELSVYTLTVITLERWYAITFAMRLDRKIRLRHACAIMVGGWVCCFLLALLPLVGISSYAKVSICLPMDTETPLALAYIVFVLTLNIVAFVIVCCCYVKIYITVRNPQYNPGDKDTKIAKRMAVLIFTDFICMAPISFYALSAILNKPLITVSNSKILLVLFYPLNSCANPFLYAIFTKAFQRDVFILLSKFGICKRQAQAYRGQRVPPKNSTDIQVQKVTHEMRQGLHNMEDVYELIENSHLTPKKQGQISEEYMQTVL

On to `CCN1/C(=C/C=C/c2sc3ccccc3[n+]2CC)Sc2ccccc21`, for which the Potency in [1] is 13 µM (active); in assay [2], 11.6 µM (active); in assay [3], 14.6 µM (active); in assay [5] it was 6.51 µM (active); in assay [10], 7.6 µM (active); in [11], 0.231 µM (active). Further, the Potency in assay [13] is 1.04 µM (active); in assay [15], 9.28 µM (active); in assay [16] it was 1.04 µM (active). For the same molecule, the activation in assay [4] was -9.24% [at 19 µM]; in [6], -14.5% [at 19 µM]; in [7], 1.82% [at 19 µM]; in [9], 0.484% [at 15.8 µM]. Besides, in assay [8], the activity change, negative = cytotoxicity was 19.1% [at 15.8 µM]. For the same molecule, the activity change, positive = activation in [12] is -58.8% [at 19 µM]. In [14], the cytotoxicity was -12.5% [at 15.8 µM].

In the case of `OC1(c2ccc(Cl)c(C(F)(F)F)c2)CCN(CCCC(c2ccc(F)cc2)c2ccc(F)cc2)CC1`, the Potency in [1] was 23.7 µM (active); in assay [2], 13.3 µM (active); in [3] it was 13.3 µM (active); in assay [5] it was 18.8 µM (active); in [17], 29.8 µM (active); in assay [8], 6.74 µM (active). The Potency in assay [10] was 55.2 µM (active); in assay [11] it was 8.41 µM (active); in assay [18], 9.52 µM (active); in assay [13] it was 9.52 µM (active); in [19], 9.52 µM (active); in assay [15] it was 21.3 µM (active). Also, the Potency in assay [16] is 9.52 µM (active). For the same molecule, the Potency entry in [4], in [6], in assay [7] and in assay [14] was “inactive” each time. In [12], the activity change, positive = activation was -71.9% [at 42.5 µM].

Consider `Cc1cccc(N(C)C(=S)Oc2ccc3c(c2)C2CCC3C2)c1` (centres undefined), for which the Potency entry in [1], in assay [2], in assay [3], in assay [5], in assay [17] and in [6] was “inactive” each time. The Potency result in [7], in assay [8], in [20], in [11], in [18] and in assay [13] was “inactive” each time. In addition, the Potency result in assay [14], in assay [15] and in assay [16] was “inactive” each time. For the same molecule, in assay [4], the Potency is 21.1 µM (active). The activity change, positive = activation in assay [12] was -2.97% [at 42.5 µM].

On to `CC1(C)CCC(C)(C)c2cc(C(=O)Nc3ccc(C(=O)O)cc3)ccc21`, for which the Potency result in assay [1], in assay [2], in [3], in [4], in assay [5] and in [17] was “inactive” throughout. In addition, the Potency entry in assay [6], in [7], in [8], in [9], in assay [18] and in [14] was “inactive” throughout. In addition, the Potency entry in assay [16] is “inactive”. In addition, the activity change, positive = activation in assay [12] was -24.2%.

With `CCC(C)(C)C1CCCCC1OC(C)=O` (centres undefined), the Potency entry in [1], in assay [2], in [3], in [4], in assay [5] and in assay [17] was “inactive” each time. Further, the Potency entry in assay [6], in [7], in assay [8], in [20], in [9] and in assay [10] was “inactive” throughout. In addition, the Potency entry in assay [11], in assay [18], in assay [14], in [19], in assay [15] and in assay [16] was “inactive” each time. In [12], the activity change, positive = activation is -0.855%.

As to `CCCCCCCCCCn1cc[n+](CCCCCCCCCC)c1C`, the Potency was 30.7 µM (active) in assay [1]; 54.5 µM (active) in [2]; 30.7 µM (active) in [3]; 27.3 µM (active) in [5]; 27.3 µM (active) in [17]; 10.1 µM (active) in [10]. The Potency in assay [11] was 2.17 µM (active); in assay [18], 19.5 µM (active); in assay [13], 1.38 µM (active); in assay [15] it was 19.5 µM (active); in assay [16], 6.93 µM (active). Further, the Potency entry in assay [4], in assay [6] and in assay [14] was “inactive” each time. The activity change, positive = activation in assay [12] is -74.4%.

The record behind these values is PubChem BioAssay (Tox21).
